# Source: PubChem
# TDP1 cell noCPT = qHTS for Inhibitors of human tyrosyl-DNA phosphodiesterase 1 (TDP1): qHTS in cells in absence of CPT | DT40 Tdp1-/- hTDP1 cells, no CPT, ATP luminescence, 48 h | Potency, µM (titrated, usually from 46.2 µM), without a hit: at the top dose activity change, negative = growth inhibition, hits mostly inhibitors | hit rate 15% among 420,000; note: potency is the fitted concentration of half-maximal effect; nearly all actives have a fitted effect of over 55% in size
#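 Seeded 400 DT40-hTDP1 cells/well (vehicle DMSO, no 20 nM CPT); pinned compounds; ≥48 hr at 37 °C; CellTiter-Glo luminescence as viability measure.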
# HT1080 IDH1KD tx = kills HT-1080 cells with IDH1 knockdown; HT-1080 IDH1 knockdown viability, ATP luminescence, 48 h; Potency, µM (series often up to 46.1 µM), for the others: top-dose activity, negative = toxicity, actives largely listed as cytotoxic; hit rate 2% among 360,000; AID 686971;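 note: potency is the fitted concentration of half-maximal effect; 0% = DMSO wells and -100% = cell-free medium wells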
#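 IDH1KD HT-1080 cells, 750/well, RPMI + 5% FBS; compound pinned after 2 h settling; 48 h, 37 °C; CellTiter-Glo luminescence; % activity normalised to DMSO and no-cell wells; curves fitted, classed by r2 and efficacy.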
# IL1B secr inh = blocks inflammasome-driven IL-1 beta release; THP-1 LPS/ATP IL-1B secretion, AlphaLISA, 16 h; active compounds read low; activity change, % at 57.5 µM; hit rate 4.7% among 360,000; in the data active = activity change below about -50%; inconclusive = mostly about -30% to -49%
#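 Secreted IL-1B measured by AlphaLISA bead assay after 16 h compound exposure of THP-1 cells; compounds (final up to 57.5 uM) added 1 h before LPS (250 ng/mL) and ATP (1.25 mM) stimulation; lower signal means less secretion.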
# HT1080NT lethal = kills 2HG-producing HT-1080-NT fibrosarcoma cells; hit rate 1.6% among 360,000; AID 686970; Potency, µM (top dose mostly 46.1 µM), without a hit: at the top dose activity, negative = less viability, hits mostly cytotoxic; HT-1080-NT fibrosarcoma viability, CellTiter-Glo ATP luminescence, 48 h;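 note: NT is the 2HG producing partner of a matched IDH1 knockdown line; potency is the fitted concentration of half-maximal effect; 0% = DMSO-treated cells and -100% = media-only wells without cells; nearly all actives have a fitted effect of over 55% in size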
#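 Compounds were tested in concentration-response format on HT-1080-NT cells for 48 hours at 37 degrees C. Cell viability came from CellTiter-Glo luminescence; curves were classified by r2, response magnitude and activity.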
# DT40 TDP1 CPT = DT40-hTDP1 cell growth loss with CPT. chicken DT40 Tdp1-/-;hTDP1 cells + 20 nM CPT, ATP luminescence, 48 h. Potency, µM (series often up to 46.2 µM), inactives show at the highest dose activity change, negative = growth inhibition, hits mostly inhibitors. hit rate 12% among 420,000. AID 686979; note: potency is the fitted concentration of half-maximal effect; nearly all actives have a fitted effect of over 55% in size
#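 Chicken DT40 Tdp1-/- cells complemented with human TDP1, 400 cells/well, exposed to compounds plus 20 nM camptothecin for at least 48 h at 37 C; viability read as ATP content by CellTiter-Glo luminescence.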
# Starred values were filed as active, the others as inactive; ? = inconclusive; · = no result given; [ ] = another dose, or the depositor's remark. Most compounds without a hit are left out; they make up all but 19% or so of the library. Unless noted, calls come from the whole dose curve; as a rule, active = well fitted curve in the direction sought with a large enough effect; inconclusive = small, poorly fitted or top-dose-only effect, or another doubt; inactive = no such curve, though single readings can be large; an effect the other way counts as inactive or inconclusive. Unless noted, % is set by controls: 0 for no effect and ±100 for the full control effect.
SMILES,TDP1 cell noCPT,HT1080 IDH1KD tx,IL1B secr inh,HT1080NT lethal,DT40 TDP1 CPT
COc1ccc2c(c1)CO[C@]21O[C@H](CCO)C[C@H](O)[C@H]1O,-10%,22%,-6,21%,-2%
Cc1oc(-c2ccccc2Cl)nc1CS(=O)(=O)CC(=O)NC(C)c1ccccc1 (centres undefined),23µM*,0%,17,4%,?
CCCCNC(=O)C1(C)CCCCN1C(=O)c1ccc(F)c(C)c1 (centres undefined),?,28%,0,?,?
CC[C@@H](C)[C@@H](C(=O)N1CCNCC1)n1cc(CCC(=O)O)nn1,0%,15%,25,21%,3%
O=C(NC1=C(NC2CCS(=O)(=O)C2)C(=O)c2ccccc2C1=O)c1ccccc1 (centres undefined),2.3µM*,18µM*,-93*,15µM*,2.1µM*
CCCCOc1ccc(/C=C/C(=O)NC2=Nc3ccccc3NC(C)=C2C(=O)OCC)cc1OC,?,-20%,16,-24%,?
CC(=O)NC(CC(C)C)C(=O)NC(=O)NCc1ccccc1 (centres undefined),-1%,17%,25,5%,-9%
Cc1cc(-n2[nH]c(C)c(C)c2=O)nc(-c2ccccc2O)n1,?,?,82,-18%,16µM*
CCN(CC(=O)Nc1ccc(Br)cc1)C(=O)Cc1cccc(F)c1,-25%,-2%,-2,-1%,3%
CC(C)NC(=O)c1ccc(-c2ccccc2C(F)(F)F)o1,-15%,2%[9.24 µM],?,2%,-21%
CCC(=O)Oc1cc(C(C)(C)C)cc2cc(-c3nc(-c4ccc(OC)cc4OC)no3)c(=O)oc12,16µM*,·,·,·,?
CCc1ccc(-c2cc(C)no2)cc1S(=O)(=O)N1CCN(c2ccc(OC)cc2)CC1,?,?,-2,?,21µM*
CC(O)C(NC(=O)OCc1ccccc1)C(=O)OCc1ccccc1 (centres undefined),3%,-15%,-2,0%,-3%
C/C(=N\Nc1nc2ccccc2s1)c1ccc2c(c1)OCO2,-94%,-30%,12,-29%,?
COC(=O)/C(C#N)=C/c1c(Oc2cccc(C)c2)nc2ccccn2c1=O,-39%,8%,-7,17%,-5%
CCC(C)NCC(O)(c1ccc(Cl)cc1)c1ccc(Cl)cc1 (centres undefined),23µM*,?,?,?,23µM*
CCOc1ccc(S(=O)(=O)Nc2ccc3c(c2)CCCN3S(=O)(=O)c2ccc(C)cc2)cc1,18µM*,·,·,·,?
CC(CN1CCCCC1)OC(=O)/C=C/c1ccccc1 (centres undefined),22%,-1%,19,6%,-3%
Cc1cccc(NC(=O)c2cc([N+](=O)[O-])ccc2Cl)c1O,?,-15%,-50*,-10%,?
O=C(NCCCN1CCOCC1)c1cc(-c2ccccc2)nc2ccccc12,-29%,5%,-8,0%,1%
Cc1cc(Cl)ccc1C(O)c1ncc(-c2ccc(F)cc2)[nH]1 (centres undefined),?,21µM*,-14,?,?
Cc1ccc(C)c(N2CCN(CCCNC(=O)c3ccc4nc(C(C)C)oc4c3)CC2)c1,3.7µM*,·,·,·,7.3µM*
Cc1ccccc1Nc1cc(C(=O)NCc2cccs2)c2ccccc2n1,?,·,·,·,21µM*
CC(C)Cn1c(N)c(S(=O)(=O)c2cccs2)c2nc3ccccc3nc21,?,-10%,?,-4%,16µM*
COCc1ccc(C(=O)N(C)CC2CCCN(CCc3ccccc3F)C2)o1 (centres undefined),-15%,12%,30,7%,-19%
SMILES,TDP1 cell noCPT,HT1080 IDH1KD tx,IL1B secr inh,HT1080NT lethal,DT40 TDP1 CPT
CC[n+]1ccc(C[n+]2ccccc2)c2ccccc21,-25%,14%,15,10%,0%
O=C(NC(=S)Nc1ccccc1)c1ccc(-c2ccccc2)cc1,18µM*,7%,-7,9%,?
CCn1cc[n+](C)c1P(c1ccccc1)c1ccccc1,0.013µM*,-23%,0,-18%,0.65µM*
O=C(CN1C(=O)c2cccc3cccc(c23)C1=O)N1CCN(Cc2ccc3c(c2)OCO3)CC1,18µM*,2%,-6,-3%,21µM*
CCOc1ccc(NC(=O)Cn2nnc(C(=O)Nc3ccc(OCC)cc3)c2N)cc1,-24%,·,·,·,4%
O=C(N/N=C/c1cc(Br)c(O)c(Br)c1O)c1ccc2c(c1)OCCO2,8.2µM*,?,66,?,12µM*
COc1ccc(OC)c(NC(=O)C2CCN(Cc3cnn(-c4ccccc4)c3-n3cccc3)CC2)c1,?,?,-6,-2%,16µM*
CN(CC(=O)Nc1cccc(Cl)c1)S(=O)(=O)c1ccc2[nH]c3c(c2c1)CCCC3,23µM*,·,·,·,?
O=C(CSc1nc2c(oc3ccccc32)c(=O)n1CC1CCCO1)NCc1ccc(F)cc1 (centres undefined),?,2%,16,1%,-20%
O=C1CC2c3ccccc3C1C1C(=O)N(CCc3ccccc3)C(=O)C21 (centres undefined),?,-1%,11,11%,-8%
O=C(NCc1cccc(Cl)c1)C1CCCN(c2nn3cc(-c4ccc(F)cc4)nc3s2)C1 (centres undefined),23µM*,·,·,·,?
CSCCC(NC(=O)c1ccccc1Cl)C(=O)N1CC(C)OC(C)C1 (centres undefined),3%,13%,-11,5%,3%
Cc1ccc(S(=O)(=O)N(C)Cc2ccc(C(=O)N/N=C/c3ccc(OC(F)F)cc3)cc2)cc1,21µM*,-9%,10,-3%,15µM*
C[C@H]1CN([C@@H](C)CO)C(=O)Cc2cc(NC(=O)CCC(F)(F)F)ccc2O[C@H]1CN(C)S(=O)(=O)c1ccc(F)cc1,6.5µM*,?,54,12µM*,7.3µM*
Cc1nn(C)c2ncc(C(N)=O)c(Oc3cccnc3)c12,-23%,11%,0,3%,3%
CCCCNS(=O)(=O)c1ccc2nc(SCC(=O)Nc3ccccc3)[nH]c2c1,16µM*,-13%,0,-2%,-1%
CCCC(=O)N(CCN1CCOCC1)c1nc2cc(C)c(C)cc2s1,1%,-2%,-11,2%,-13%
Cc1cscc(C)c1=S,3%,7%,7,14%,6%
Cc1sc(NC(=O)CN2CCOCC2)c(C#N)c1C,4%,2%,1,3%,-1%
CCOc1ccc(NC(=O)CSC2=Nc3ccccc3C3=NC(CCC(=O)NCc4cccs4)C(=O)N23)cc1 (centres undefined),-13%,·,·,·,-2%
Cc1cc(N2CCN(Cc3ccccc3)CC2)n2nc(C)c(-c3ccccc3)c2n1,18µM*,13%,2,19%,15µM*
Cc1nn(-c2ccccc2)c(C)c1NC(=O)COC(=O)Cc1ccccc1F,1%,16%,6,0%,-4%
